Screening results from PubChem.
Shown are actives, neighbours in structure and some others; about 3.3% of the full set was active somewhere.
MITF act: MITF TRPM1 promoter activation in melanoma cells | SK-MEL-5 TRPM1-promoter luciferase, 24 h; % of positive control, neutral wells = 0 | activation, % at 12.5 µM | actives 0.75% (n = 300,000) | AID 588334;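 active means mean activation of at least 80% with every replicate also reaching 80%; inconclusive means mean reaches 80% but some replicate falls short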;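 further: 0% = neutral control wells and 100% = parthenolide positive control wells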
Wnt bcat act: activators of Wnt/beta-catenin signaling; actives 1.2% (n = 300,000); activation, % at 9.35 µM; Wnt/beta-catenin reporter cell assay, activator, plate reader; in the data active means activation above about 30%, passing the limit was not always enough; inconclusive means no clear call, values can overlap the other calls;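 further: 0% = neutral control wells and 100% = positive control wells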
esBAF inh: SWI/SNF esBAF complex inhibition; mouse ES cells, Bmi1-luciferase knock-in reporter, 24 h; 100% = twice the neutral-well signal; reporter increase, % at 12.5 µM; actives 2% (n = 350,000); AID 602393; in the data active means activation above about 40%; inconclusive means no clear call, values can overlap the other calls;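 further: 0% = median of the plate's neutral control wells and 100% = double that signal; a rise in the Bmi1 reporter signal indicates esBAF inhibition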
GAA850 FXN act: increases GAA850 frataxin promoter reporter activity | activation, % at 6 µM | actives 0.56% (n = 360,000) | HEK293 lucGAA850 FXN promoter luciferase reporter, 24 h; percent of 10 µM SAHA response;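 active means activation above the average of all compounds screened plus 3 SD, cutoff fixed separately per campaign, cut at about 7.5% in these data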;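 further: 0% = DMSO wells and 100% = 10 µM SAHA wells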
Statin myotox sup: suppression of simvastatin myotoxicity. actives 0.78% (n = 330,000). AID 602340. C2C12 myotubes + simvastatin, ATP luminescence, 48 h; scaled: DMSO 0, geranylgeraniol control 100. rescue of ATP level, % at 7.49 µM;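 active means mean ATP rescue above about 67%, or every replicate alone reaching that limit, limit read from the data, passing the limit was not always enough; inconclusive means no clear call, values can overlap the other calls; inactive means mean under the limit and some replicate under it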;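 further: myotubes were challenged with 10 µM simvastatin during compound exposure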
The depositor's hits bear a star; u = inconclusive; x = no result shown.

SMILES	MITF act	Wnt bcat act	esBAF inh	GAA850 FXN act	Statin myotox sup
COc1ccc(/C=C/C(=O)Nc2cc(C)nn2-c2nc3ccccc3[nH]2)cc1	92*	8	x	4	x
CO[C@@H]1CN(C)C(=O)c2ccc(NS(=O)(=O)c3ccc(C)cc3)cc2OC[C@H](C)NC[C@@H]1C	x	x	0	x	15
COc1cccc(-c2ccc([C@H]3[C@@H](CO)N(C(=O)c4ccccn4)[C@H]3C#N)cc2)c1	x	x	12	x	-12
CCC(=O)Nc1ccc2c(c1)C(=O)N(C)C[C@@H](OC)[C@H](C)CN(CC1CC1)[C@@H](C)CO2	x	x	0	x	4
Cc1ccc(Nc2nc(-c3ccccc3)cs2)nc1	3	1	-44	1	-13
CCOC(=O)c1cnc2cc(-c3ccc(Br)cc3)nn2c1C	x	6	31	2	-3
Cc1cnc(C(=O)Nc2ccc(C(C)C)cc2)cn1	131*	39*	x	1	x
COc1ccc([C@H]2CC(=O)C=C(c3cccc(OC)c3)C2)cc1	5	-2	-1	3	8
C[C@@H]1CCCCO[C@@H](CN(C)C(=O)C2CCCCC2)[C@H](C)CN([C@@H](C)CO)C(=O)c2cc(NS(C)(=O)=O)ccc2O1	x	x	4	x	43
Cc1nc(Nc2ccccc2)sc1C(=O)c1ccccc1	x	42*	x	4	x
NC(=O)c1ccsc1NC(=O)c1cc(=O)c2ccccc2o1	130*	22	u	3	-5
Cc1cccc(NC(=O)c2cnn3ccccc23)c1C	u	-1	42*	3	6
O=C(NN=C1CCCC1)c1ccc(Cl)cc1	0	-2	0	-2	-3
Cc1coc(C)c1C(=O)Nc1ccc2ccccc2c1	44	9	57*	4	-4
COc1cccc(C(=O)/C=C2\NCCc3cc(OC)c(OC)cc32)c1	31	-2	-8	3	-9
CO[C@H](CN(C)Cc1cc(F)ccc1F)[C@H](C)CN([C@@H](C)CO)S(=O)(=O)c1ccc(F)cc1	x	x	5	x	0
COc1cnn(-c2ccccc2)c(=O)c1OC	x	50*	x	1	x
COc1ccc(CN(C)C[C@@H]2Oc3c(NS(=O)(=O)c4ccc(C)cc4)cccc3C(=O)N([C@@H](C)CO)C[C@H]2C)cc1	x	x	-8	x	-6
C[C@H](CO)N1C[C@H](C)[C@@H](CN(C)S(=O)(=O)c2ccccc2)Oc2ccc(N(C)C)cc2CC1=O	x	x	3	x	-6
Cc1ccc(C(=O)N(CCN2CCCCC2)CC2CCCN(C3CCCC3)C2)s1 (stereo not given)	95*	15	x	4	x
CCOC(=O)C1(C)C=C(Nc2ccc(OC)cc2)C(=O)N1c1ccc(OC)cc1 (stereo not given)	-6	x	x	0	x
CN1C(=O)/C(=C/C=C2\SCCN2C)N(C)C1=S	71	-1	66*	3	-2
O=C(NC1CCC1)[C@@H]1N[C@@H]2c3ccc(-c4cccc(F)c4)c(=O)n3C[C@@H]2[C@H]1CO	x	x	-2	x	10
CCNc1nc(-c2ccc(Cl)cc2)cs1	111*	x	90*	2	-1
O=C(Cc1ccccc1)Nc1nc(-c2cccs2)cs1	u	0	65*	5	x
SMILES	MITF act	Wnt bcat act	esBAF inh	GAA850 FXN act	Statin myotox sup
CO[C@@H]1CN(C)C(=O)c2ccc(NC(=O)C3CC3)cc2OC[C@H](C)N(C(=O)C2CCOCC2)C[C@@H]1C	x	x	-3	x	0
C=C1CCC2C(C)(C)[C@@H](O)CC[C@@]2(C)[C@@H]1COc1ccc2ccc(=O)oc2c1 (stereo not given in full)	-3	-1	-4	1	23
O=[N+]([O-])c1cccc(-c2nc(-c3ccccc3)no2)c1	22	x	73*	2	4
CC(=O)N1[C@H](C(=O)NCc2ccccc2F)[C@@H](CO)[C@@H]2Cn3c(ccc(-c4ccccc4)c3=O)[C@@H]21	x	x	-1	x	-2
COCCNC(=O)CN(C(=O)CCC(=O)Nc1nccs1)c1ccccc1OC	x	0	8	0	109*
Clc1ccc(-c2csc(N/N=C/c3cccnc3)n2)c(Cl)c1	5	0	x	1	x
